Our source for the Potency values is PubChem BioAssay (NCATS).

The structures appear in SMILES notation. Values joined by “and” are separate entries in the source; they are usually repeats but may differ in a detail not shown here. Identical values can stand only once. Records with an inconclusive call do not appear. Active and inactive are the calls of the source. Unless noted, calls follow the shape of the dose curve; as a rule, active = well fitted curve in the direction sought with a large enough effect; inconclusive = small, poorly fitted or top-dose-only effect, or another doubt; inactive = no such curve, though single readings can be large; an effect the other way counts as inactive or inconclusive.

Test [1] deals with Cytochrome P450 2D6 (Homo sapiens) (UniProt P10635). Description: Cytochrome P450 family 2 subfamily D member 6 (CYP2D6) small molecule antagonists: luciferase biochemical (cell-free) qHTS assay (AID 1645840; active = well fitted curve in the direction sought with a large enough effect in the repeat runs; an effect the other way counts as inactive or inconclusive; also: nearly all actives have a fitted effect of over 55% in size). The essentials: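 P450-Glo CYP2D6 system: proluciferin substrate converted by enzyme to luciferin, read by luminescence proportional to activity. Enzyme-substrate mix with compound 10 min at room temperature, then NADPH regeneration 1 h before detection reagent.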
Sequence of Cytochrome P450 2D6 (Homo sapiens) (P10635 whole entry, looked up): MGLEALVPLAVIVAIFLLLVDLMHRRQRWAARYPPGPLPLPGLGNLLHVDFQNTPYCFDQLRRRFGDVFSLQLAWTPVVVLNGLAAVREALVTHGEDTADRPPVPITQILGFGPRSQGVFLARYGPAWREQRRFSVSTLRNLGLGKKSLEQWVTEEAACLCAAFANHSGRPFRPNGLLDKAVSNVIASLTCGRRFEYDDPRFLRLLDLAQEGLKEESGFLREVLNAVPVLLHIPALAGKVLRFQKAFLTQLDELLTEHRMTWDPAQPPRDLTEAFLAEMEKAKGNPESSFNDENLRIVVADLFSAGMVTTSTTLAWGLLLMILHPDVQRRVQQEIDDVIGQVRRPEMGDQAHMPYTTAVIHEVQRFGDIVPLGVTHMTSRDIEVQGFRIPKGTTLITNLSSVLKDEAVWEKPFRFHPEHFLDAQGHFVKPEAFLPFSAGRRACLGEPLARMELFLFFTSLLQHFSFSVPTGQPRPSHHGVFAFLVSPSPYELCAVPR

For test [2], the target named is Cytochrome P450 2C9 (Homo sapiens) (UniProt P11712). Description: Cytochrome P450 family 2 subfamily C member 9 (CYP2C9) small molecule antagonists: luciferase biochemical (cell-free) qHTS assay (AID 1645842; active = well fitted curve in the direction sought with a large enough effect in the repeat runs; an effect the other way counts as inactive or inconclusive; also: nearly all actives have a fitted effect of over 55% in size). In short, it runs like this:
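P450-Glo CYP2C9 system: proluciferin substrate with enzyme in mix containing 0.4% BSA, 10 min at room temperature, then NADPH regeneration solution added and incubated 1 h at 37C. Detection reagent stopped reaction; luminescence read after 20 min as RLU.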

Test [3] is described as follows: Primary qHTS for inhibitors of nuclear receptor binding SET domain protein 2 (NSD2) in an isogenic RCH-ACV NSD2 p.E1099K mutant (9B) (AID 1645876). Also: nearly all actives have a fitted effect of over 70% in size.
The nature of test [4]: Primary qHTS for inhibitors of nuclear receptor binding SET domain protein 2 (NSD2) in an RCH-ACV wild type WT cells (2C) (AID 1645877). Also: nearly all actives have a fitted effect of over 70% in size.
Potency is read from the fitted curve at half-maximal effect.

Sequence of Cytochrome P450 2C9 (Homo sapiens) (P11712 whole entry, looked up): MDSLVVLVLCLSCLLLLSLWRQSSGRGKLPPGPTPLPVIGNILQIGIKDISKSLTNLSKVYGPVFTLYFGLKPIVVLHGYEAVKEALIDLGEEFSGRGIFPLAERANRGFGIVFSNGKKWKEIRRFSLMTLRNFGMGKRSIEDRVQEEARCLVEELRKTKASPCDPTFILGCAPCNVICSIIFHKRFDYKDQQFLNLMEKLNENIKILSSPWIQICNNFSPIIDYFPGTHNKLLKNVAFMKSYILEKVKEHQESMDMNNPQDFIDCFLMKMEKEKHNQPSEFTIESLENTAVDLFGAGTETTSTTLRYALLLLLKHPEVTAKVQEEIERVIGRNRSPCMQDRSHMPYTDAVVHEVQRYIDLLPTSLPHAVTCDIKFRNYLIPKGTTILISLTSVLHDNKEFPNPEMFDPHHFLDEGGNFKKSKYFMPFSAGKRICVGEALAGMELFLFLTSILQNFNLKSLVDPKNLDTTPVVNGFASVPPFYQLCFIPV

Take `CC1(C)OC(=O)C(OCC2CC2)=C1c1ccc(S(C)(=O)=O)cc1`: the Potency entry in test [1], in test [3] and in test [4] was “inactive” in each case. In test [2], the Potency was 13.5 µM (active).
Consider `Nc1ncnc2c1ncn2[C@H]1CCCO1`, for which the Potency result in test [1], in test [2], in test [3] and in test [4] was “inactive” throughout.
For the compound `CN1CCC(c2c[nH]c3ccc(NC(=O)c4ccc(F)cc4)cc23)CC1`, in test [1], the Potency is 16.9 µM (active). The Potency entry in test [2], in test [3] and in test [4] was “inactive” in each case.
Take `O=C(NCC(=O)N1CC[C@H](NC2CCC(O)(c3ccc(-c4ncccn4)cn3)CC2)C1)c1cccc(C(F)(F)F)c1` (stereo not given in full): the Potency result in test [1], in test [2], in test [3] and in test [4] was “inactive” in each case.
Turning to `CC1(C)CCC(C)(C)c2cc([C@@H](O)C(=O)Nc3ccc(C(=O)O)cc3F)ccc21`, the Potency result in test [1], in test [3] and in test [4] was “inactive” each time. In test [2], the Potency was 13.5 µM (active).
On to `O=C1NC(=Nc2ccccc2F)S/C1=C\c1ccc(C(=O)O)cc1`, for which the Potency result in test [1], in test [3] and in test [4] was “inactive” each time. In addition, the Potency in test [2] is 10.7 µM (active).
In the case of `CCn1c2ccccc2c2cc(CNC)ccc21`, the Potency was 9.52 µM (active) in test [1], 23 µM (active) in test [3] and 23 µM (active) in test [4]. Further, the Potency entry in test [2] is “inactive”.
`Cc1cc(N2CCCCC2)nc2ccccc12`: the Potency in test [1] is 10.7 µM (active). The Potency entry in test [2], in test [3] and in test [4] was “inactive” throughout.
As for `O=S(=O)(NC1CCNCC1)c1cc(S(=O)(=O)c2ccccc2)ccc1C(F)(F)F`, the Potency result in test [1], in test [2], in test [3] and in test [4] was “inactive” each time.
Regarding `Cc1cc(Nc2ncc(Cl)c(Nc3ccccc3S(=O)(=O)C(C)C)n2)c(OC(C)C)cc1C1CCNCC1`, the Potency was 16.9 µM (active) in test [1]; 3.38 µM (active) in test [2]; 3.25 µM (active) and 5.25 µM (active) in test [3]; 2.9 µM (active) and 3.72 µM (active) in test [4].
